The campaign covered roughly 120,000 compounds. About 5,300 (4.4%) were called active. Inconclusive results (about 22%) are left out. Calls come from the whole dose curve; as a rule, active = well fitted inhibition curve with a large enough effect; inconclusive = small, poorly fitted or top-dose-only effect; inactive = no such curve, though single readings can be large or run the other way. What follows is part of a selection rich in actives, with near analogues and random picks from the rest. Entries that show only a call come without a potency.
Assay: qHTS Primary assay for Inhibitors of Plasmodium falciparum Dd2 growth in vitro; note: nearly all actives have a fitted effect of over 65% in size
Conditions: P. falciparum Dd2 growth, SYBR Green, 72 h; series mostly up to 28.9 µM
Method in brief: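 Readout: SYBR Green fluorescence, 485 nm excitation, 535 nm emission, after ~16 h lysis at 37C. Before that, Dd2-infected red cells (2.5% hematocrit) grew 72 h with compound, 29 uM top final concentration.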
For `COCCOC1CN(C2CCN(C(=O)C3CCOCC3)CC2)C12CCCCC2` (stereo not given), the Potency was “inactive”. With `OCc1ccc(-c2cc(-c3cccnc3)c3cncn3c2)cc1` the Potency was “inactive”. For `O=C(NCCC1CCN(C(=O)Nc2ccc(F)cc2F)CC1)c1cccs1`, the Potency was “inactive”. In the case of `CC1=C[C@@H](CN2CCC(O)CC2)[C@H](C(C)C)C[C@H]1Cc1nnc(-c2ccccc2F)o1`, the Potency is reported as 8.91 µM (active). With `COc1ccc(OC)c(S(=O)(=O)N2CCCCCCNC(=O)CC2c2ccccc2)c1` (stereo not given) the Potency was “inactive”. With `Cc1cccc(C)c1-n1ncc(C(=O)NCCCN2CCCCC2)c1C1CCN(C(=O)OC(C)(C)C)CC1` the Potency was 8.91 µM (active). For `Cc1cc(NC(=O)c2ccc(Cn3ccn4nc5c(c4c3=O)CCCC5)cc2)ccc1F`, the Potency was “inactive”. In the case of `CCc1cccc(NC(=O)c2cnc(N3CCOCC3)c3ccccc23)c1`, the Potency is reported as “inactive”. In the case of `CCOC(=O)N1CCC(N2CCN(c3cc(C(C)C)nc(C)n3)CC2)CC1`, the Potency is reported as “inactive”. For `COCCN1CCCCCC(O)c2cc(C(=O)Nc3cccc(OC)c3)ccc21` (stereo not given), the Potency was “inactive”. In the case of `CCCC1c2nccn2CCCN1C(=O)c1ccc(OC)nc1` (stereo not given), the Potency is reported as “inactive”. For `COc1ccccc1-c1cc(-c2cn[nH]c2)c2onc(C)c2n1`, the Potency was “inactive”. With `COc1cccc(CNCc2c(C(=O)O)n(Cc3ccc(C)cc3)c3cc(C)ccc23)c1OC` the Potency was 10 µM (active). With `Cc1ccc2ncc(C(=O)Nc3ccc(OC(F)(F)F)cc3)c(=O)n2c1` the Potency was “inactive”. With `O=c1c2ccccc2n(Cc2cccc(Cl)c2)c(=O)n1Cc1ccccc1` the Potency was “inactive”. In the case of `COc1ccc(C2CC(=O)N(Cc3ccccc3C)c3c2c(C)nn3-c2nc(C)cc(C)n2)c(OC)c1` (stereo not given), the Potency is reported as 10 µM (active). For `Cc1cc2nc3n(c(=O)c2n1CC(=O)NC(C)CCc1ccccc1)CCCC3` (stereo not given), the Potency was “inactive”. In the case of `N#Cc1ccc(S(=O)(=O)N2CC(n3cc(C(=O)NCc4ccccc4)nn3)C2)cc1`, the Potency is reported as “inactive”. With `Cn1cc(CNC(=O)C[C@@H]2C[C@H]3O[C@H](CNC(=O)Nc4cccs4)[C@@H](O)[C@H]3O2)cn1` the Potency was “inactive”. With `COc1ccc2c(c1)c(=O)c(C(=O)c1ccccc1)cn2CC(=O)Nc1ccc2c(c1)OCCO2` the Potency was “inactive”. With `CCOC(=O)c1scc(-c2ccc(C)cc2)c1S(=O)(=O)Nc1cc(C)ccc1C` the Potency was “inactive”. For `COC1CCN(C(=O)c2c(-c3cnn(C)c3NCc3cccnc3)noc2C)CC1`, the Potency was “inactive”. For `COC(=O)c1ccccc1NC(=O)c1ccc(COc2ccccc2Cl)o1`, the Potency was “inactive”. With `CCOc1ccc(CCNc2nc(-c3ccccc3)no2)cc1` the Potency was “inactive”. For `Cc1cccc(-n2ccnc2SCC(=O)Nc2cc(C(F)(F)F)ccc2Cl)c1`, the Potency was 3.55 µM (active).

— PubChem BioAssay AID1347417 (National Center for Advancing Translational Sciences (NCATS), 2020)
Potency is the fitted concentration of half-maximal effect.
